Lassa entry inh = blocks Lassa virus binding to or entry into cells | Lassa virus pseudotype entry inhibition, cell reporter | Potency, µM (top dose mostly 37.9 µM), without a hit: at the top dose activity change, negative = inhibition, actives largely listed as inhibitors | 300,000 compounds, 1.2% hits | AID 540256; calls by dose curve; tested in HEK293 cells; note: nearly all actives have a fitted effect of over 50% in size
HCV inh = blocks hepatitis C virus; Huh7.5.1 HCVcc-Cre infection, luciferase reporter, 44 h; Potency, µM (highest dose often 41.8 µM), without a hit: at the highest dose activity change, negative = inhibition, usual class: inhibitors; 340,000 compounds, 3.4% hits; AID 651820
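After 44 h co-culture of compound, cells and HCVcc-Cre (~0.5 moi), substrate is added for 15 min at room temperature and luciferase measured over 15 sec. Cells were seeded at 1,000/well and pre-cultured 4 h.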
Marburg entry inh = blocks Marburg virus binding to or entry into cells; AID 540276; 300,000 compounds, 1.8% hits; Potency, µM (highest dose often 37.8 µM), for inactives: top-dose activity change, negative = inhibition, most hits filed as inhibitors; Marburg virus pseudotyped entry inhibition, cell reporter; calls by dose curve; tested in HEK293 cells
FMDV antiviral = blocks foot and mouth disease virus. FMDV antiviral cell-based qHTS. Potency, µM (titrated, usually from 57.9 µM), for inactives: at the highest dose activity change, negative = inhibition, most hits filed as inhibitors. 410,000 compounds, 1.2% hits; calls by dose curve; tested in HEK293T cells; note: read-out not given here; nearly all actives have a fitted effect of over 45% in size
RE007 growth inh = less growth of the S. pombe RE007 Vpr strain; S. pombe RE007 Vpr strain, BacTiter-Glo ATP luminescence, 24 h; Potency, µM (titrated, usually from 92.2 µM), for inactives: top-dose activity change, negative = less growth, actives largely listed as inhibitors; 360,000 compounds, 0.21% hits; active = well fitted falling curve with a large enough effect; inconclusive = small, poorly fitted or top-dose-only effect; inactive = no such curve, though single readings can be large or run the other way; note: nearly all actives have a fitted effect of over 50% in size
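Fission yeast RE007 carrying one integrated HIV-1 vpr copy, seeded at OD 0.01 in PMG+AL medium with 23 nL pinned compound. Grown 24 h at 30 degrees; viability read by BacTiter-Glo luminescence after 5 min.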
Sm TGR inh = inhibitors of Schistosoma mansoni thioredoxin glutathione reductase; purified TGR, DTNB reduction, TNB absorbance 405 nm; Potency, µM (top dose mostly 114 µM), for inactives: at the highest dose activity change, negative = inhibition, most hits filed as inhibitors; 360,000 compounds, 3% hits; AID 485364; note: nearly all actives have a fitted effect of over 60% in size
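Kinetic colorimetric format: TGR-catalysed, NADPH-driven DTNB reduction monitored via TNB absorbance. Enzyme dispensed at 20 nM; compound exposure 15 min at room temperature before reaction start.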
Starred values were filed as active, the others as inactive; [ ] = remark or other dose. Sampled rows, rich in hits. Any-hit rate of the full collection: about 7.2%. Unless noted, calls come from the whole dose curve; as a rule, active = well fitted curve in the direction sought with a large enough effect; inconclusive = small, poorly fitted or top-dose-only effect, or another doubt; inactive = no such curve, though single readings can be large; an effect the other way counts as inactive or inconclusive. % is set by controls: 0 for no effect and ±100 for the full control effect; potency is the fitted concentration of half-maximal effect.

Screening NC(=O)c1c(-c2ccccc2)oc2ccc(O)cc12 returned Lassa entry inh -11.6%, HCV inh 1.8%, Marburg entry inh 1.0%, FMDV antiviral 2.4%, RE007 growth inh 3.6% and Sm TGR inh 8.5%.
For CC1CCCN(CC(O)CN2CCN(CC(O)CN3CCCC(C)C3)C(C)C2)C1 (configuration not stated) the results were Lassa entry inh 3.2%[46.1 µM], HCV inh 9.2%, Marburg entry inh 1.12µM*, FMDV antiviral 5.3% and RE007 growth inh -20.6%.
`CC(=O)N1c2ccc(S(=O)(=O)NCC3CCC(C(=O)Nc4ccc(F)cc4)CC3)cc2CC1C` (configuration not stated) gave Lassa entry inh inconclusive, FMDV antiviral 35.5µM* and Sm TGR inh 8.4%.
For C=C1C(=O)[C@]23C[C@H]1CCC2[C@]1(C)CCC[C@@](C)(C(=O)O)C1C[C@@H]3O (some centres not stated) the results were FMDV antiviral 25.1µM* and RE007 growth inh inconclusive.
For O=C(O)c1ccc(N=Nc2c(O)[nH]c3cc(Cl)ccc23)cc1 the results were HCV inh 30.2%, Marburg entry inh -0.3%, FMDV antiviral 15.1%, RE007 growth inh 11.5% and Sm TGR inh -10.5%.
Screening Cn1c(=O)c2cc(C(=O)Nc3cccc(C#N)c3)sc2c2ccccc21 returned Lassa entry inh -17.2%[46.1 µM], Marburg entry inh 4.9%[46.1 µM], FMDV antiviral -7.8% and Sm TGR inh -1.2%.
`CCCCNC(=O)c1cc(-c2ccc(OC)cc2)nc2n[nH]c(-c3cccc([N+](=O)[O-])c3)c12` gave Lassa entry inh -8.0%[46.1 µM], FMDV antiviral -20.9% and Sm TGR inh 0.0%.
Screening O=C(NCc1ccccc1)c1ccc(N2CCC3(CC2)CC(c2ccc(Cl)cc2)=NO3)c([N+](=O)[O-])c1 returned HCV inh 4.47µM*, FMDV antiviral inconclusive, RE007 growth inh 12.9% and Sm TGR inh -22.7%.
Cc1cc(-c2csc(NCc3ccccc3)n2)c(C)n1C was read as Lassa entry inh 2.3%[46.1 µM], HCV inh inconclusive, Marburg entry inh 0.5%[46.1 µM], FMDV antiviral -2.6%, RE007 growth inh 1.0% and Sm TGR inh -34.1%.
Screening COc1cc2c3cc1Oc1cc(ccc1O)C[C@@H]1c4c(cc(OC)c(O)c4Oc4cccc(c4)C[C@@H]3N(C)CC2)CC[N+]1(C)C returned HCV inh -3.9%, FMDV antiviral -18.4%, RE007 growth inh -5.3%[18.4 µM] and Sm TGR inh -25.1%.
`Cc1ccc(-c2cc(C(F)(F)F)n3nc(C(=O)Nc4sc5c(c4C#N)CCC(C)C5)cc3n2)cc1` (configuration not stated) gave Lassa entry inh inconclusive, Marburg entry inh 10.7%[46.1 µM], FMDV antiviral -27.8% and Sm TGR inh 8.3%.
Screening Cc1ccc(Cl)cc1NC(=O)C(C)n1nnc2sc3c(c2c1=O)CCCC3 (configuration not stated) returned Lassa entry inh 0.2%[46.1 µM], Marburg entry inh inconclusive, FMDV antiviral 0.0% and Sm TGR inh 3.6%.
`O=C(O)c1ccccc1C(=O)Nc1cccc([N+](=O)[O-])c1` gave HCV inh 9.6%, FMDV antiviral -10.4% and Sm TGR inh 0.8%.
For NS(=O)(=O)c1ccc(NC(=S)Nc2cc(Cl)c(Cl)cc2Cl)cc1 the results were Lassa entry inh 0.3%, HCV inh 13.4%, Marburg entry inh inconclusive, FMDV antiviral -27.5%, RE007 growth inh 0.1% and Sm TGR inh 31.6µM*.
For COc1ccc(N/C(=C(/C(Cl)=C(Cl)Cl)[N+](=O)[O-])n2nnc3ccccc32)cc1OC the results were Sm TGR inh 22.4µM*.
Screening COc1cc(Cl)c(C)cc1NC(=O)CSc1ccc(C)cc1 returned Lassa entry inh 14.1%, HCV inh inconclusive, Marburg entry inh -24.8%, FMDV antiviral -28.6%, RE007 growth inh -4.6% and Sm TGR inh 4.1%.
Screening Cc1[nH]c2ccccc2c1C(c1ccncc1)N1CCC(C)CC1 (configuration not stated) returned Lassa entry inh -3.5%, HCV inh 12.6%, Marburg entry inh 11.7%, FMDV antiviral -28.0%, RE007 growth inh -2.8% and Sm TGR inh 2.51µM*.
`O=C(Cc1cccs1)Nc1cccc(-c2nc3cc4ccccc4cc3[nH]2)c1` gave Lassa entry inh inconclusive, HCV inh 11.2µM*, Marburg entry inh inconclusive, FMDV antiviral -5.2%, RE007 growth inh -10.1% and Sm TGR inh -3.8%.
For Cc1ccc(OCCN2CCN(c3ncnc4sc(C)c(C)c34)CC2)cc1 the results were Lassa entry inh inconclusive, HCV inh 2.51µM*, Marburg entry inh inconclusive, FMDV antiviral inconclusive, RE007 growth inh -16.3% and Sm TGR inh 0.9%.
`CCOc1ccc(C(=O)N/N=C(\c2ccccc2)c2ccccn2)cc1` gave Lassa entry inh 7.08µM*, HCV inh 10µM*, Marburg entry inh inconclusive, FMDV antiviral 0.1%, RE007 growth inh 0.0% and Sm TGR inh 11.8%.
`N=c1c(C(=O)NCCc2ccccc2)cc2c(=O)n3ccccc3nc2n1Cc1ccco1` gave Lassa entry inh inconclusive, HCV inh inconclusive, Marburg entry inh inconclusive, FMDV antiviral -26.1%, RE007 growth inh -5.3% and Sm TGR inh -4.1%.
For COc1cccc(Cn2c(=O)n(-c3ccc(Br)cc3F)c(=O)c3sc4ccccc4c32)c1 the results were Lassa entry inh -20.3%[46.1 µM], Marburg entry inh 11.4%[46.1 µM], FMDV antiviral -12.9% and Sm TGR inh 1.7%.
Screening COc1ccccc1NC(=O)Nc1nc(-c2cccnc2)nc2ccccc12 returned Marburg entry inh 7.08µM* and FMDV antiviral -1.8%.
Cc1ccc(-c2csc3ncnc(NCCN4CCOCC4)c23)cc1 was read as Lassa entry inh inconclusive, HCV inh inconclusive, Marburg entry inh 11.2µM*, FMDV antiviral -6.9%, RE007 growth inh -19.6% and Sm TGR inh 7.1%.
`CCOc1ccc(CNC(=O)Cn2nc(C)c3sc4ccccc4c3c2=O)cc1` gave Lassa entry inh -2.2%[46.1 µM], Marburg entry inh inconclusive, FMDV antiviral -4.5% and Sm TGR inh -17.9%.
For CCC(C)NC(=O)CS(=O)Cc1nc(-c2cccc(OC)c2)oc1C (configuration not stated) the results were HCV inh -3.0%, FMDV antiviral -20.6%, RE007 growth inh 2.4% and Sm TGR inh 28.2µM*.
`CC(=O)c1ccc(N2CCN(C(=O)Nc3ccc(C(C)C)cc3)CC2)cc1` gave Lassa entry inh inconclusive, HCV inh 3.16µM*, Marburg entry inh 3.16µM*, FMDV antiviral 14.1µM*, RE007 growth inh 8.3% and Sm TGR inh -1.7%.
N#C/C(=C/c1ccc(F)cc1)S(=O)(=O)c1ccccc1 was read as Lassa entry inh 17.4%, HCV inh -7.2%, Marburg entry inh -10.9%[14.2 µM], FMDV antiviral 11.1%, RE007 growth inh 1.6% and Sm TGR inh -4.3%.

Assay outcomes: PubChem BioAssay, National Center for Advancing Translational Sciences (NCATS)
